Among the data in PubChem BioAssay AID624168 (Sanford-Burnham Center for Chemical Genomics, 2012) are activation values, retold here.

Out of some 360,000 compounds screened, about 800 (0.22%) were called active. This excerpt belongs to a sample that is enriched for actives. Unmarked numbers belong to inactive results.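 Rule for the calls: active = activation of at least 8% versus controls, or a plate z-score of at least 8; inactive = the rest.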

The nature of this assay: activators of alpha-DG glycosylation, primary screen, uHTS, Pro5-aDG cells, AlphaScreen (AID 624168).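 Note: Pro5 are CHO cells carrying HIG-tagged alpha-DG that lacks glycosylation.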 The settings on record: alpha-DG glycosylation AlphaScreen (IIH6), at 10 µM, hits give high values, 0% Pro5, 100% B10-LARGE cell signal.
As for `O=S(=O)(c1ccc2ccccc2c1)N1CCN(S(=O)(=O)N2CCOCC2)CC1`, the activation was 0.1%. Turning to `O=C(Nc1cccc(Br)c1)C1CC(=O)N(C2CCCC2)C1` (stereo unspecified), the activation was 0%. The same measure for `Nc1scc[n+]1Cc1cccc2cccnc12`: 1.9% (active); for `c1ccc2c(C[n+]3csc4ccccc43)cccc2c1`: -0.1%. In the case of `CCOCCCNC(=O)C1(O)c2cc(Br)ccc2NC(=O)N1c1ccc(C)c(C)c1` (stereo unspecified) it was -0.2%; in that of `Clc1ccc(-c2cc(C3CCNCC3)[nH]n2)c(Cl)c1`, 11.1% (active); in that of `Clc1cc(NC2CCCCC2)ncn1`, 0.2%. Take `CCOc1ccccc1Nc1nnc(SCC(=O)NCC2CCCO2)s1` (stereo unspecified): the activation was 5.2% (active). As for `O=C(OCC(=O)N1CCc2ccccc21)c1ccc([N+](=O)[O-])cc1`, the activation is 0.1%. The same measure for `COc1ccc(C)cc1NC(=O)CN(C)S(=O)(=O)c1ccc2c(c1)n(C)c(=O)c(=O)n2C`: -0.2%. The same measure for `CS(=O)(=O)N(CC(=O)N1CCCCCC1)c1cccc(Cl)c1Cl`: -0.1%; for `COc1ccc(F)cc1S(=O)(=O)N1CCCCC1`: -0.1%. As for `O=C(NCc1cccs1)C(=O)NCC1OCCCN1S(=O)(=O)c1ccc(F)cc1` (stereo unspecified), the activation was 0%. `Cc1cccc2cc(CN(Cc3cccs3)C(=S)NCc3ccco3)c(=O)[nH]c12`: the activation was 0%. In the case of `O=C(O)c1ccccc1-c1cccc2nncn12` it was 0.1%; in that of `O=C(/C=C/c1ccc(Cl)cc1)NCCCn1ccnc1`, -0.1%; in that of `O=C(Nc1cccc(-c2cccc(Cl)c2)c1)C1CCN(C2CCC2)CC1`, 1.9%.

As for `O=C(Nc1ccc(-n2ccnc2P(=O)(O)c2ccccc2)cc1)c1ccccc1Br`, the activation was -0.1%. For the molecule `OC(CN1C2=NCCCN2c2ccccc21)c1ccc(Br)cc1` (stereo unspecified), the activation was 0.6%. In the case of `CCc1cccc(C)c1NC(=O)COC(=O)CC1CCCC1` it was 0.2%; in that of `COc1ccc(CCNC(=O)c2ccc(CS(=O)(=O)c3ccc(Br)cc3)o2)cc1OC`, -0.2%.

For the molecule `OCC1OC(n2cnc3c(N4CCCC4)ncnc32)C(O)C1O` (stereo unspecified), the activation is -0.1%. In the case of `Cc1cc(=O)oc(C)c1C(=O)NC1CC(C)(C)NC(C)(C)C1` it was -0.1%; in that of `OC[C@@H]1CN(Cc2ccc(-c3ccccc3)cc2)C[C@H](n2cnc3c(NC4CCCC4)ncnc32)O1`, 7.5% (active).

In the case of `COc1ccc(OCc2cc(C(=O)N3CCCC3)no2)c2ccccc12`, the activation was 0.3%. The same measure for `CCOc1ccc(C(=O)Nc2cccc(SC)c2)cc1`: 0.3%.
